# Measured values: PubChem BioAssay (NCI)
# The panel holds about 83,000 compounds, 20% with a hit somewhere; the sample as a whole holds those more often.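 A percent growth of 40 corresponds to 60% growth inhibition; 0 means no net growth; -100 means all cells died. Active threshold: below 10.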 Values without a mark were called inactive. Calls of active or inactive are those of the source.
# Assays:
# Test in all cases: NCI-60 one-dose screen, 48 h (100 = growth as untreated, 0 = no growth, -100 = all killed)
# Conditions in all cases: 10 µM unless noted
# NCI-H23 lung = system: NCI-H23 lung
# NCI-H226 lung = system: NCI-H226 lung
# NCI-H322M lung = system: NCI-H322M lung
# HOP-62 NSCLC = system: HOP-62 NSCLC
# NCI-H460 lung = system: NCI-H460 lung
# HOP-92 NSCLC = system: HOP-92 NSCLC
# NCI-H522 lung = system: NCI-H522 lung
# A549/ATCC NSCLC = system: A549/ATCC NSCLC
# 786-0 renal = system: 786-0 renal
# COLO 205 colon = system: COLO 205 colon
# DU-145 prostate = system: DU-145 prostate
# K-562 leukemia = system: K-562 leukemia
# MALME-3M melanoma = system: MALME-3M melanoma
# MDA-MB-231 breast = system: MDA-MB-231 breast
# RXF 393 renal = system: RXF 393 renal
# SF-268 CNS = system: SF-268 CNS
# SF-295 CNS = system: SF-295 CNS
# SF-539 CNS = system: SF-539 CNS
# UACC-257 melanoma = system: UACC-257 melanoma
# M14 melanoma = system: M14 melanoma
SMILES,growth (NCI-H23 lung),growth (NCI-H226 lung),growth (NCI-H322M lung),growth (HOP-62 NSCLC),growth (NCI-H460 lung),growth (HOP-92 NSCLC),growth (NCI-H522 lung),growth (A549/ATCC NSCLC),growth (786-0 renal),growth (COLO 205 colon),growth (DU-145 prostate),growth (K-562 leukemia),growth (MALME-3M melanoma),growth (MDA-MB-231 breast),growth (RXF 393 renal),growth (SF-268 CNS),growth (SF-295 CNS),growth (SF-539 CNS),growth (UACC-257 melanoma),growth (M14 melanoma)
CCN1CCN(CC(=O)Nc2nc3ccc(NCc4ccc(Cl)cc4)cc3s2)CC1,69.2%,60%,79.4%,77.6%,54.7%,31.6%,86.3%,61.5%,73%,23.8%,89.6%,2.71% (active),0.984% (active),51.9%,51.2%,71%,81.6%,64.3%,7.11% (active),–
CCN(CC)c1ccc(/C=C/C=C2\NC(=O)NC2=O)cc1,49.8%,69%,63.3%,45.3%,19.7%,31.1%,-36% (active),37.2%,9.14% (active),33.7%,40.8%,13.9%,51.8%,64.1%,2.31% (active),54.8%,24.1%,10.4%,43%,17.7%
CCN(CC)CCCC(C)Nc1c2ccc(C)cc2nc2ccc(OC)cc12 (stereo unspecified),41.8%,42.4%,10.9%,45%,-44.3% (active),40.8%,51.1%,14.7%,33%,-40.4% (active),4.05% (active),4.22% (active),53.3%,41.9%,23.7%,39.4%,8.67% (active),10.2%,-76% (active),-10.2% (active)
O=C(CCCCCCSc1nc(-c2ccc(Cl)cc2)cc(-c2ccc(Cl)cc2)n1)NO,24.2%,26.7%,38.4%,15.9%,14.9%,44.8%,17.1%,7.16% (active),30.8%,48.4%,22.4%,24.4%,15%,61.1%,2.65% (active),30.4%,52.6%,28.4%,31.5%,31.7%
C=C(C)[C@@H]1CC[C@]2(C(=O)NCCCN)CC[C@]3(C)[C@H](CC[C@@H]4[C@@]5(C)CC[C@H](O)C(C)(C)[C@@H]5CC[C@]43C)[C@@H]12,-8.47% [100 µM] (active),36.6% [100 µM],-68.8% [100 µM] (active),-26.8% [100 µM] (active),-43.2% [100 µM] (active),-55.5% [100 µM] (active),-17% [100 µM] (active),-4.7% [100 µM] (active),-22.6% [100 µM] (active),7.82% [100 µM] (active),-100% [100 µM] (active),1.1% [100 µM] (active),-18.8% [100 µM] (active),-47.8% [100 µM] (active),-42.3% [100 µM] (active),-16.9% [100 µM] (active),-26.4% [100 µM] (active),-36.2% [100 µM] (active),-46.7% [100 µM] (active),–
COc1ccc(C(=O)/C=C/c2ccccn2)c(O)c1,85.4%,98%,95.3%,87.5%,89.7%,78.6%,69.4%,94%,79.6%,103%,45.1%,41.9%,88.2%,82.4%,56.2%,90.5%,97.1%,49.4%,100%,–
C=C(C)[C@@H]1CC[C@]2(C(=O)NCCNCCNC(=O)OC(C)(C)C)CC[C@]3(C)[C@H](CC[C@@H]4[C@@]5(C)CCC(=O)C(C)(C)[C@@H]5CC[C@]43C)[C@@H]12,37.1% [100 µM],44.2% [100 µM],73.8% [100 µM],45.4% [100 µM],20.6% [100 µM],8.07% [100 µM] (active),39.9% [100 µM],32.1% [100 µM],52.6% [100 µM],57.7% [100 µM],53.5% [100 µM],38.1% [100 µM],64.3% [100 µM],-33.8% [100 µM] (active),35.9% [100 µM],49.8% [100 µM],32% [100 µM],50.1% [100 µM],36.9% [100 µM],–
